From PubChem BioAssay AID1626 (SRMLSC, 2009) come the findings set out here.

Screen size: about 220,000 compounds; about 2,000 (0.91%) were called active. Not shown: some 2% with an inconclusive outcome. Only a sample is shown. Entries with a potency or affinity are not part of this list. Unmarked numbers belong to inactive results. No stated cut-off is given here; in the data, inconclusive means inhibition above about 80% without an active follow-up result; inactive means below that; test concentration not stated here.

This experiment can be described thus: M. tuberculosis H37Rv growth inhibitors, H37Rv strain (AID 1626).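 Further: bacteria incubated seven days before Alamar blue readout; 0% = bacteria only wells and 100% = bacteria with antibiotic wells.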 The note with it: active compounds read high, concentration not given here.
Usually inhibition stands for the relative decrease from the control value, in per cent. Regarding `CS(=O)(=O)c1ccc2nc(NC(=O)C3CCCO3)sc2c1` (configuration not stated), the inhibition is -7.03%. In the case of `CSc1ccc(CN(C)Cc2nc3ccccc3c(=O)[nH]2)cc1` it was -5.14%. In the case of `COc1cc2nc(CN(C)Cc3nc4ccccc4c(=O)[nH]3)[nH]c(=O)c2cc1OC` it was -3.41%; in that of `CCN(Cc1cc(=O)n2ccsc2n1)Cc1nc2ccccc2c(=O)[nH]1`, -0.5%.

As to `CCN(Cc1nc2ccccc2c(=O)[nH]1)Cc1nc2cc(OC)c(OC)cc2c(=O)[nH]1`, the inhibition is -5.3%. For `Cc1nn(CC(=O)NC(C)c2ccccc2)c(=O)c2ccccc12` (configuration not stated), the inhibition is -2.29%. Under `CC1Cc2ccccc2N1C(=O)CSc1nc2c(c(=O)n(C)c(=O)n2C)n1Cc1ccc(F)cc1` (configuration not stated) stands -3.29%; under `COCCn1c(NC(=S)NC(=O)C23CC4CC(CC(C4)C2)C3)cc(=O)[nH]c1=O`, -0.61%; under `COC(=O)c1cccc(-n2c(CCC(=O)O)ccc2-c2cccs2)c1`, 6.42%. Under `CCN(CC)c1ccc(N=Cc2ccccc2[N+](=O)[O-])cc1` stands 15.5%.

Take `CN(/N=C/c1ccc([N+](=O)[O-])o1)c1ccccc1`: the inhibition was 1.22%. In the case of `COc1ccc(/C=C/CN2CCCC(CO)(Cc3cccc(Cl)c3)C2)cc1` (configuration not stated) it was 2.62%; in that of `COc1cccc(CC2(CO)CCCN(C/C=C/c3ccccc3OC)C2)c1` (configuration not stated), 39.9%. In the case of `NC(=S)NC1CC2C=CC1C2` (configuration not stated) it was -6.06%; in that of `CN1CCN(S(=O)(=O)c2cccc(C(=O)Nc3nccs3)c2)CC1`, -4.26%.

For the molecule `O=C1NC(=O)/C(=C/c2cccc(O)c2)N1`, the inhibition was 8.98%. Under `O=C(Cc1ccccc1)Nc1ccc(SC(F)F)cc1` stands 1.19%; under `O=C(COC(=O)Cc1ccccc1F)Nc1ccc(SC(F)F)cc1`, 91.8%; under `O=C(O)CC/C(=N/NC(=O)c1cccs1)c1ccccc1`, 7.05%. In the case of `O=C(CCC1CCCCC1)NCCN1C2=NC[C@H](Cc3ccccc3)N2C[C@H]1Cc1ccc(O)cc1` it was 9.81%; in that of `O=C(CCC1CCCCC1)NCCN1C2=NC[C@@H](Cc3ccccc3)N2C[C@H]1Cc1ccc(O)cc1`, 39.5%; in that of `COc1ccc(C[C@H]2CN3C(=NC[C@H]3C)N2CCNC(=O)CCC2CCCCC2)cc1`, -3.43%. As for `COc1ccc(C[C@H]2CN3C(=NC[C@@H]3C)N2CCNC(=O)CCC2CCCCC2)cc1`, the inhibition was -3.39%. In the case of `NC(=O)c1nn(-c2ccccc2)nc1NC(=O)Cn1nnc(-c2ccccc2)n1` it was 9.3%; in that of `Cc1ccc(CS(=O)(=O)Cc2ccc(C(=O)NCc3cccs3)o2)cc1`, 3.64%; in that of `CC(C)c1cccc(C(C)C)c1OCCCCN1CCCC1`, 10.1%. Under `O=C(CCn1cccc1)N1CCc2ccccc21` stands 6.64%; under `CC(C)c1ccc(NC(=O)COC(=O)C2=COCCO2)cc1`, 78.6%. In the case of `Cc1ccc(NC(=O)COC(=O)C2=COCCO2)cc1` it was 60.1%. Turning to `CC(C)(C)c1ccc(NC(=O)COC(=O)C2=COCCO2)cc1`, the inhibition was 74%. Under `CCOC(=O)c1ccccc1NC(=O)COC(=O)C1=COCCO1` stands 71.3%. Under `NS(=O)(=O)c1ccc(NS(=O)(=O)c2ccc(NC(=S)Nc3ccccc3)cc2)cc1` stands 7.44%; under `CC(=O)C1=C(C)NC(=O)CC1c1ccc(F)cc1` (configuration not stated), -1.68%. Under `COc1cc([N+](=O)[O-])ccc1NC(=O)/C=C\C(=O)O` stands 2.65%; under `COc1ccc(CC(=O)Nc2ccccc2N2CCCCC2)cc1OC`, 6.94%. With `Cn1cnnc1-c1cccc(NC(=O)c2cc(F)c(F)cc2Cl)c1`, the inhibition is -5.29%. In the case of `O=C(NC1CCCC1)C(c1ccccc1)N(Cc1ccco1)C(=O)Cc1cccs1` (configuration not stated) it was 2.16%; in that of `O=C(CCn1c(=O)[nH]c2ccccc2c1=O)Nc1ccccc1`, -7.56%. In the case of `O=c1cc(C(F)F)oc2c1ccc1ccccc12`, the inhibition is 1.35%. In the case of `O=c1cc(C(F)(F)F)oc2c1ccc1ccccc12` it was -2.31%; in that of `COc1ccc(C(=O)C2CCCN(C(=O)c3cccnc3SC)C2)c(C)c1` (configuration not stated), -5.65%.

For the molecule `NS(=O)(=O)c1ccc(CCNCc2cccs2)cc1`, the inhibition is 1.78%. In the case of `COc1ccc(NC(=O)c2ccco2)cc1N` it was -14.7%; in that of `CCOC(=O)C1C(=O)CC(C)(O)C(C(=O)OCC)C1c1ccc(SC)cc1` (configuration not stated), 9.27%; in that of `CCc1ccc(N2CSC3=C(C#N)C(c4cccs4)CC(=O)N3C2)cc1` (configuration not stated), 22.1%. Under `COc1ccc(N2CSC3=C(C#N)C(c4cc(OC)ccc4OC)CC(=O)N3C2)c(OC)c1` (configuration not stated) stands -0.31%. In the case of `Cc1ccc(N2CSC3=C(C#N)C(c4cccs4)CC(=O)N3C2)cc1` (configuration not stated) it was 7.29%. With `COc1ccc(N2CSC3=C(C#N)C(c4cc(OC)c(OC)cc4OC)CC(=O)N3C2)c(OC)c1` (configuration not stated), the inhibition is 15%. On to `COc1ccc(OC)c(C2CC(=O)N3CN(c4ccccc4)CSC3=C2C#N)c1` (configuration not stated), for which the inhibition is 0.68%. Under `COc1cccc(C2CC(=O)N3CN(c4cccc(Cl)c4C)CSC3=C2C#N)c1OC` (configuration not stated) stands -1.72%; under `CC(=O)OC(C)CS(=O)(=O)c1ccccc1` (configuration not stated), -4.77%. `CCN(c1cccc(C)c1)C(C(=O)Nc1ccc(OC)cc1)c1cc2c(cc1[N+](=O)[O-])OCO2` (configuration not stated): the inhibition is 1.06%. In the case of `Cc1ccc(C(=O)Nc2cccnc2)cc1[N+](=O)[O-]` it was -3.36%. Under `CCc1nc(SCc2cccnc2)[nH]c(=O)c1C` stands -4.49%; under `COc1ccc(CN2C(=O)N(c3ccc(OC)cc3)C(=O)C2CC(=O)Nc2ccccc2)cc1` (configuration not stated), 6.5%. Regarding `CCCc1cc(=O)oc2c(CN3CCCC3)c(O)ccc12`, the inhibition is -6.61%.

As to `CCCCN(C)C(=O)c1ccc(CS(=O)(=O)c2ccccc2C)o1`, the inhibition was -5.74%. In the case of `COc1ccc(C2=Nc3ccc(C)cc3C(c3ccccc3)N2CC(=O)NN)cc1` (configuration not stated) it was -0.28%; in that of `NNC(=O)CN1C(c2cccc(Cl)c2)=Nc2ccc(Br)cc2C1c1ccccc1` (configuration not stated), -2.26%. In the case of `COC(=O)CN1C(c2ccccc2)=Nc2ccc(Cl)cc2C1c1ccccc1` (configuration not stated) it was 0.35%.

Regarding `COC(=O)CN1C(c2ccc(Cl)cc2)=Nc2ccc(Cl)cc2C1c1ccccc1` (configuration not stated), the inhibition is 79.4%. Turning to `O=C1/C(=C/c2ccc(F)c(F)c2)CSc2sccc21`, the inhibition was 12.2%. In the case of `CCCCNS(=O)(=O)c1ccc2nc(-c3cccs3)cc(C(=O)NCC(OC)OC)c2c1` it was 3.68%.

In the case of `COc1ccc(NC(=O)NC23CC4CC(CC(C4)C2)C3)cc1OC`, the inhibition is 25.7%.

In the case of `COC(=O)c1ccc(Cl)c(NC(=O)NC23CC4CC(CC(C4)C2)C3)c1`, the inhibition is 2.38%. In the case of `CCOc1ccc(NC(=O)Nc2ccc(NC(C)=O)cc2)cc1` it was -1.52%; in that of `COC(=O)c1cccc(NC(=O)Nc2ccc(Cl)c(Cl)c2)c1`, 51.3%. In the case of `CCCc1cc(=O)oc2cc(C)cc(OCC(=O)O)c12` it was -0.53%.

For `COC(CNC(=O)c1cc(-c2ccncc2)nc2ccc(S(=O)(=O)N3CCOCC3)cc12)OC`, the inhibition was -0.15%.

In the case of `CN(C)CCc1nn[nH]n1`, the inhibition was -3.39%. In the case of `COc1cc(NC(=O)c2ccc(F)cc2)c(OC)cc1Cl` it was 6.81%. In the case of `COc1ccc(NC(=O)c2c(F)c(F)c(F)c(F)c2F)cc1Cl` it was 0.77%; in that of `COc1cccc(N2CCN(Cc3nc(N)nc(Nc4ccccc4)n3)CC2)c1`, 0.52%; in that of `COc1ccccc1N1CCN(Cc2nc(N)nc(Nc3ccc(C)cc3)n2)CC1`, 48.7%. In the case of `COc1ccc(Nc2nc(N)nc(CN3CCN(c4ccc(F)cc4)CC3)n2)cc1` it was 2.63%; in that of `COc1ccccc1N1CCN(Cc2nc(N)nc(Nc3ccccc3)n2)CC1`, -1.85%. `CCOC(=O)c1ccc(NC(=S)Nc2cccc(N)n2)cc1`: the inhibition is 59.5%. Under `CCCNc1nc2c(c(=O)[nH]c(=O)n2C)n1Cc1cccc(Br)c1` stands 1.4%; under `CCOc1ccc(NC(=O)CN2C(=O)S/C(=C/c3cccn3C)C2=O)cc1`, 0.02%; under `CCC(C)NC(=O)CCNS(=O)(=O)c1ccc(Br)cc1` (configuration not stated), -4.65%. In the case of `CCn1nccc1C(=O)Nc1nccs1`, the inhibition is -3.43%.

On to `NS(=O)(=O)c1cccnc1Nc1cccc(C(F)(F)F)c1`, for which the inhibition is 3.67%. As to `c1ccc(Oc2nc(-c3cccnc3)nc3ccccc23)cc1`, the inhibition was 8.16%.

In the case of `Cc1ccc(Oc2nc(-c3cccnc3)nc3ccccc23)c([N+](=O)[O-])n1`, the inhibition was 7.05%. Take `CCCC(=O)Nc1cc(C(=O)O)ccc1Sc1ccc(C)cc1`: the inhibition was -4.31%. In the case of `COC(=O)CCC(=O)NC(=S)Nc1cc(Cl)ccc1Cl` it was -5.76%; in that of `O=C(CSCc1ccccc1)Nc1ccc2c(c1)C(=O)NC2=O`, -3.24%. Under `N#C/C(=C\c1ccc([N+](=O)[O-])cc1)c1ccccn1` stands 7.55%; under `NC(CO)(CO)COCc1ccccc1`, 5.19%.

Consider `O=C(O)/C=C/c1ccccc1[N+](=O)[O-]`, for which the inhibition is -15.1%. Under `Cc1ccc(/C=C/C(=O)c2ccc(C)cc2)cc1` stands 3.08%.

For `Cc1ccc(C(=O)/C=C\NCc2ccccc2)cc1`, the inhibition is 2.13%.

`O=C(/C=C/c1ccc(-c2ccccc2)o1)c1ccccc1`: the inhibition is 12.6%.

Take `Cc1ccc(C(=O)/C=C/C(=O)O)cc1`: the inhibition is 1.06%. Regarding `O=C(/C=C/c1ccccc1[N+](=O)[O-])c1ccc(F)cc1`, the inhibition is 49.5%. Under `Cc1ccc(C(=O)/C=C/c2ccc(-c3ccc(C)cc3)o2)cc1` stands 88.2%; under `Cc1ccc(/C=C/C(=O)c2ccccc2)cc1`, 10.3%.
